Screen size: about 5,500 compounds; about 2,000 (36%) were called active. About 18% were inconclusive and are not listed. Rule as the data show it: active = normalized growth mostly below about 0.91 (no sharp cut-off); inconclusive = no clear call, values can overlap the other calls; inactive = mostly above about 0.92. This is one part of the list.
Experiment: chemical genetic growth profiling, strain panel (AID 1159580);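 also: tested at 20 µM; growth read once vehicle control cultures reached saturation at 30 °C; 1 = growth at the plate median or of vehicle wells; lower values mean less growth of the strain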
Details: growth OD

Measured: normalized growth

OCc1ccccc1O[C@@H]1O[C@H](CO)[C@@H](O)[C@H](O)[C@H]1O
inactive: S. cerevisiae deletion strains, locus YJR066W, strain TOR1, active compounds read low 0.94 | S. cerevisiae deletion strains, locus YKL009W, strain mrt4, active compounds read low 1.01 | S. cerevisiae deletion strains, locus YKL068W, active compounds read low 0.98 | S. cerevisiae deletion strains, locus YKL085W, strain MDH1 (second series), active compounds read low 0.973 | S. cerevisiae deletion strains, locus YKL085W, strain MDH1, active compounds read low 0.973 | S. cerevisiae deletion strains, locus YKL160W, strain elf1, active compounds read low 0.993 | S. cerevisiae deletion strains, locus YKL190W, strain CNB1, active compounds read low 0.988 | S. cerevisiae deletion strains, locus YKR001C, strain vps1, active compounds read low 0.985 | S. cerevisiae deletion strains, locus YKR026C, strain gcn3, active compounds read low 1 | S. cerevisiae deletion strains, locus YKR091W, strain srl3, active compounds read low 0.994 | S. cerevisiae deletion strains, locus YLL001W, strain dnm1, active compounds read low 0.975 | S. cerevisiae deletion strains, locus YLL026W, active compounds read low 0.999 | S. cerevisiae deletion strains, locus YLL041C, strain sdh2, active compounds read low 0.991 | S. cerevisiae deletion strains, locus YLR027C, strain aat2, active compounds read low 1 | S. cerevisiae deletion strains, locus YLR039C, strain RIC1, active compounds read low 0.936 | S. cerevisiae deletion strains, locus YLR058C, strain SHM2, active compounds read low 0.978 | S. cerevisiae deletion strains, locus YLR102C, strain apc9, active compounds read low 0.99 | S. cerevisiae deletion strains, locus YLR113W, strain HOG1, active compounds read low 1.01 | S. cerevisiae deletion strains, locus YLR221C, strain rsa3, active compounds read low 0.991 | S. cerevisiae deletion strains, locus YLR258W, strain gsy2, active compounds read low 0.977 | S. cerevisiae deletion strains, locus YLR262C, strain YPT6 (second series), active compounds read low 0.997 | S. cerevisiae deletion strains, locus YLR262C, strain YPT6, active compounds read low 0.929 | S. cerevisiae deletion strains, locus YLR268W, strain sec22, active compounds read low 0.979 | S. cerevisiae deletion strains, locus YLR320W, strain mms22, active compounds read low 0.999 | S. cerevisiae deletion strains, locus YLR330W, strain CHS5, active compounds read low 0.989 | S. cerevisiae deletion strains, locus YLR342W, strain FKS1 (second series), active compounds read low 1.06 | S. cerevisiae deletion strains, locus YLR342W, strain FKS1, active compounds read low 0.995 | S. cerevisiae deletion strains, locus YLR357W, strain rsc2, active compounds read low 1.02 | S. cerevisiae deletion strains, locus YLR370C, strain arc18, active compounds read low 0.98 | S. cerevisiae deletion strains, locus YLR371W, strain rom2, active compounds read low 0.994 | S. cerevisiae deletion strains, locus YLR384C, strain iki3, active compounds read low 0.989 | S. cerevisiae deletion strains, locus YLR418C, strain cdc73, active compounds read low 1.02 | S. cerevisiae deletion strains, locus YML016C, strain PPZ1, active compounds read low 0.988 | S. cerevisiae deletion strains, locus YML032C, strain rad52, active compounds read low 0.993 | S. cerevisiae deletion strains, locus YML120C, strain ndi1, active compounds read low 1 | S. cerevisiae deletion strains, locus YML124C, strain tub3, active compounds read low 0.992 | S. cerevisiae deletion strains, locus YMR058W, strain fet3, active compounds read low 0.999 | S. cerevisiae deletion strains, locus YMR078C, strain ctf18, active compounds read low 0.987 | S. cerevisiae deletion strains, locus YMR125W, strain sto1, active compounds read low 0.976 | S. cerevisiae deletion strains, locus YMR129W, active compounds read low 1 | S. cerevisiae deletion strains, locus YMR205C, strain PFK2, active compounds read low 1.01 | S. cerevisiae deletion strains, locus YMR223W, strain ubp8, active compounds read low 1.05 | S. cerevisiae deletion strains, locus YMR231W, strain pep5, active compounds read low 0.992 | S. cerevisiae deletion strains, locus YMR263W, strain SAP30, active compounds read low 0.992 | S. cerevisiae deletion strains, locus YMR307W, strain GAS1, active compounds read low 1.06 | S. cerevisiae deletion strains, locus YNL067W, strain RPL9B, active compounds read low 0.968 | S. cerevisiae deletion strains, locus YNL071W, strain lat1, active compounds read low 0.999 | S. cerevisiae deletion strains, locus YNL153C, strain GIM3, active compounds read low 0.951 | S. cerevisiae deletion strains, locus YNL183C, strain NPR1, active compounds read low 0.944 | S. cerevisiae deletion strains, locus YNL209W, strain ssb2, active compounds read low 0.974 | S. cerevisiae deletion strains, locus YNL233W, strain BNI4, active compounds read low 0.974 | S. cerevisiae deletion strains, locus YNL248C, strain rpa49, active compounds read low 0.986 | S. cerevisiae deletion strains, locus YNL250W, strain rad50, active compounds read low 0.99 | S. cerevisiae deletion strains, locus YNL271C, strain bni1, active compounds read low 0.98 | S. cerevisiae deletion strains, locus YNL298W, strain CLA4, active compounds read low 0.994 | S. cerevisiae deletion strains, locus YNL307C, strain MCK1, active compounds read low 0.986 | S. cerevisiae deletion strains, locus YNL322C, strain KRE1 (second series), active compounds read low 0.997 | S. cerevisiae deletion strains, locus YNL322C, strain KRE1, active compounds read low 0.991 | S. cerevisiae deletion strains, locus YNR049C, strain mso1, active compounds read low 0.978 | S. cerevisiae deletion strains, locus YNR052C, strain pop2, active compounds read low 0.998 | S. cerevisiae deletion strains, locus YOL006C, strain TOP1, active compounds read low 0.957 | S. cerevisiae deletion strains, locus YOL012C, strain htz1 1.27 | S. cerevisiae deletion strains, locus YOL147C, strain pex11, active compounds read low 1 | S. cerevisiae deletion strains, locus YOR001W, strain rrp6, active compounds read low 0.998 | S. cerevisiae deletion strains, locus YOR061W, strain CKA2, active compounds read low 0.956 | S. cerevisiae deletion strains, locus YOR069W, strain VPS5, active compounds read low 0.995 | S. cerevisiae deletion strains, locus YOR070C, strain gyp1, active compounds read low 0.995 | S. cerevisiae deletion strains, locus YOR080W, strain dia2, active compounds read low 0.991 | S. cerevisiae deletion strains, locus YOR083W, strain WHI5, active compounds read low 0.999 | S. cerevisiae deletion strains, locus YOR106W, strain vam3, active compounds read low 0.977 | S. cerevisiae deletion strains, locus YOR136W, strain idh2, active compounds read low 0.988 | S. cerevisiae deletion strains, locus YOR144C, strain elg1, active compounds read low 0.99 | S. cerevisiae deletion strains, locus YOR184W, strain ser1, active compounds read low 0.991 | S. cerevisiae deletion strains, locus YOR231W, strain MKK1, active compounds read low 1.01 | S. cerevisiae deletion strains, locus YOR265W, strain rbl2, active compounds read low 1 | S. cerevisiae deletion strains, locus YOR270C, strain vph1, active compounds read low 0.918 | S. cerevisiae deletion strains, locus YOR290C, strain snf2, active compounds read low 0.99 | S. cerevisiae deletion strains, locus YOR316C, strain cot1, active compounds read low 0.975 | S. cerevisiae deletion strains, locus YPL051W, strain arl3, active compounds read low 0.98 | S. cerevisiae deletion strains, locus YPL078C, strain atp4, active compounds read low 0.992 | S. cerevisiae deletion strains, locus YPL106C, strain sse1, active compounds read low 0.991 | S. cerevisiae deletion strains, locus YPL240C, strain hsp82, active compounds read low 0.985 | S. cerevisiae deletion strains, locus YPL241C, strain CIN2, active compounds read low 0.994 | S. cerevisiae deletion strains, locus YPL256C, strain CLN2, active compounds read low 1.03 | S. cerevisiae deletion strains, locus YPR119W, strain clb2, active compounds read low 0.98 | S. cerevisiae deletion strains, locus YPR141C, strain kar3, active compounds read low 0.973 | S. cerevisiae deletion strains, locus YPR163C, strain tif3, active compounds read low 0.992 | S. cerevisiae deletion strains, locus YPR167C, strain met16, active compounds read low 0.997 | S. cerevisiae deletion strains, strain wtn01, active compounds read low 1.01 | S. cerevisiae strains, strain wild type, active compounds read low 0.979
